Assay results taken from PubChem BioAssay (NCI).
This is part of a sample that, as a whole, favours compounds with a hit. Of some 79,000 tested, about 15% had one in any assay. A number with no mark means an inactive call. The source made the active and inactive calls. Rule as the data show it: active = growth inhibition above about 70%; inactive = the rest.

Columns and labels:
[1] = NCI Yeast Anticancer Drug Screen. Data for the rad50 strain (AID 155);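 also: 0% = growth of vehicle-only cultures of the same strain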; conditions: S. cerevisiae rad50 strain growth inhibition; at 50.0 µM; active compounds read high
Outline: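 Relative growth inhibition (compound vs vehicle) was measured in yeast with a defined repair-gene alteration.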

[2] = NCI Yeast Anticancer Drug Screen. Data for the mec2-1 strain (AID 157); conditions: S. cerevisiae mec2-1 strain, at 50.0 µM, active compounds read high
Outline: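 Using mec2-1 yeast: add compound, measure growth, express inhibition versus vehicle-treated cultures.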

[3] = NCI Yeast Anticancer Drug Screen. Data for the sgs1 mgt1 strain (AID 161);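 also: 0% = growth of cultures given vehicle only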; conditions: S. cerevisiae sgs1 mgt1 strain, at 50.0 µM, active compounds read high
Outline: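 Compounds are added to genetically altered yeast, and growth is compared with cultures given vehicle alone to give percent inhibition.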

[4] = NCI Yeast Anticancer Drug Screen. Data for the cln2 rad14 strain (AID 165);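 also: 0% = growth equal to vehicle treated cultures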; conditions: S. cerevisiae cln2 rad14 strain, at 50.0 µM, active compounds read high
Outline: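 Yeast strain cln2 rad14, bearing defects in cell cycle control and DNA repair, serves as the test system; values reflect growth inhibition compared with vehicle.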

[5] = NCI Yeast Anticancer Drug Screen. Data for the bub3 strain (AID 167); conditions: S. cerevisiae bub3 mutant strain, at 50.0 µM, active compounds read high
Outline: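 Screening used yeast with an engineered genetic alteration affecting cell cycle control. Compound-exposed cultures were compared with vehicle cultures, and reduced growth was taken as inhibition.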

[6] = NCI Yeast Anticancer Drug Screen. Data for the mlh1 rad18 strain (AID 175); conditions: S. cerevisiae mlh1 rad18 strain growth inhibition; at 50.0 µM; active compounds read high
Outline: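 Steps: expose repair-defective yeast to compound; measure growth; express inhibition against vehicle-treated controls.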

| Structure (SMILES) | growth inhibition [1] | growth inhibition [2] | growth inhibition [3] | growth inhibition [4] | growth inhibition [5] | growth inhibition [6] |
| --- | --- | --- | --- | --- | --- | --- |
| Cc1cc(Cl)nc(Nc2ccccc2)n1 | 13.1% | -2.5% | 3.8% | -1.8% | 9.25% | 13.7% |
| C1=C(c2ccccc2)OC(c2ccccc2)=C(c2ccccc2)[P+]1(c1ccccc1)c1ccccc1 | 99.5% (active) | 99.7% (active) | 99.7% (active) | 99.7% (active) | 99.5% (active) | 99.5% (active) |
| C/C(CC(C)C)=N/NC(N)=S | 14.9% | 0.7% | 1.35% | -23.1% | 32.6% | 30.4% |
| CCCCNCC1COc2cccc(OCC)c2O1 (stereo not drawn) | 17.1% | -0.1% | -2% | 9.7% | -6.75% | 4% |
| CC(=O)[O-].[Mn+3].[O-]c1ccccc1C=NCCNCCN=Cc1ccccc1[O-] | 17.9% | 8.1% | 49.6% | -7.35% | 8.3% | 51.1% |
| C=C1/C=C/C=C(/C)C(=O)Nc2c(C=O)c(O)c3c4c(c(C)c(O)c3c2O)OC(C)(O/C=C/C(OC)C(C)C(OC(C)=O)C(C)C(O)C(C)C1O)C4=O (stereo not drawn) | 24.1% | 33.5% | 16.4% | 34.2% | 20.4% | 32.5% |
| COc1ccc(CCNC(=O)CC2CCN(Cc3ccccc3)CC2)cc1OC | 3.65% | 1.15% | 5.2% | -3.75% | -3.45% | -1.5% |
| COC(=O)c1cc(=O)[nH]c(=O)[nH]1 | -10.6% | -12.8% | -15.8% | 9.45% | -13.5% | -15.9% |
| CC1(CCOCc2ccccc2)NC(=O)N(CCC#N)C1=O (stereo not drawn) | 6.9% | -9.65% | -4.6% | -10.2% | 2.55% | 12.6% |
| CCOC(CCCl)c1ccccc1 (stereo not drawn) | 2.45% | -12.4% | -39.5% | 7.85% | 11.1% | -10.3% |
| N#Cc1c[nH]n2ccnc12 | -16.7% | -20.4% | -23.4% | -21.7% | -4.1% | -17.1% |
| COc1ccc(Cl)cc1NC(=O)c1ccccc1C(=O)O | 1.2% | 20.9% | -3.2% | -4.3% | 12.4% | -26.1% |
| CCSCN1CCN(CSCC)CC1 | 1.35% | 1.15% | 3.5% | 27.5% | -11.9% | -5.05% |
| O=S(=O)(O)CC(O)CSSCC(O)CS(=O)(=O)O (stereo not drawn) | 33.2% | -3.55% | 8.25% | -4.05% | 1.4% | -9.1% |
| [O-][N+]1=C(c2ccccc2)C(c2ccccc2)C(c2ccccc2)O1 (stereo not drawn) | -13.4% | 1.05% | -2.4% | -6% | -19.1% | 11.2% |
| CCOC(=O)Cc1csc(N=Nc2c(O)[nH]c3ccccc23)n1 | -2.55% | -12.8% | 10.6% | 7.9% | 5.85% | 17.6% |
| CN(C)CC(CN(C)C)C(O)c1ccccc1 (stereo not drawn) | 2.4% | -11.5% | -6.35% | 12% | -4.8% | -13.1% |
| CC(=O)OC12CC3CCC4C(CCC5(C)C(C(C)CCCC(C)C)CCC45)C3(C)CC1O2 (stereo not drawn) | 71% (active) | 48.4% | 69.8% | -1.2% | 14.3% | 42.2% |
| O=C1NC(=O)C(c2ccc(C(=O)O)cc2)N1 (stereo not drawn) | -12.8% | -10% | 0.05% | 8.45% | -5.5% | -2.25% |

| Structure (SMILES) | growth inhibition [1] | growth inhibition [2] | growth inhibition [3] | growth inhibition [4] | growth inhibition [5] | growth inhibition [6] |
| --- | --- | --- | --- | --- | --- | --- |
| CC(=O)Nc1ccc2oc(=O)ccc2c1 | -19.2% | -12.7% | -15.4% | -0.5% | -4.2% | -11.1% |
| CCCC(=O)N(C)c1ccccc1 | 7.5% | -11.1% | -1.85% | -29.4% | 6.35% | -8.35% |
| CC(CN(C)C)CN1c2ccccc2Sc2ccccc21 (stereo not drawn) | -6.7% | -2.4% | -7% | -2.95% | 5.65% | 8.35% |
| N=c1sc2ccccc2n1CC(=O)O | 2.2% | -16.5% | -13.3% | -22.6% | 3.85% | -41.2% |
| Cn1c(=O)c2[nH]c(N(CCO)N=O)nc2n(C)c1=O | -9.25% | -8.2% | -4.25% | -7.35% | 13.3% | -26.4% |
| Cc1cc([N+](=O)[O-])ccn1 | -15.2% | 1.1% | -18.1% | -4.5% | -6.15% | -9.9% |
| CCNCc1ccccc1 | -18.2% | -0.25% | -22.1% | -66.5% | -10.9% | -18.8% |
| ON=C(C1CCCCC1)C1CCCCC1 | -7.35% | -29.1% | -13% | -37.6% | -18.3% | -32.9% |
| C/C(=N\NC(=O)c1ccncc1)c1ccc(Cl)cc1Cl | 5.85% | 7.15% | 0.55% | 1.95% | 4.65% | 8.5% |
| CCOC(=O)C(=CN(C)c1ccc([N+](=O)[O-])cc1)C(=O)OCC | 0.15% | 6.65% | 15.6% | 12.1% | 24.4% | 15.5% |
| C=C1CC(C)(Cn2cnc3c(N)ncnc32)OC1=O (stereo not drawn) | 9% | 10.6% | 9.05% | 20.1% | 16.7% | 21.1% |
| COC(=O)c1c2c(C)ccc(C)c2nc2c(C)ccc(C)c12 | -5.6% | -41% | -2.05% | -15.3% | 22.7% | -41% |
| CCCCOCCOCCOC(=O)C(C)O (stereo not drawn) | -5.6% | -4.7% | -3.95% | 5.1% | -7.25% | -14% |
| CCC(=O)OCCSCCOC(=O)CC | 5.65% | 5.65% | -6.4% | -10.3% | -4.4% | -15.8% |
| Cn1c(N)c(N=O)c(=O)n(C)c1=O | -28.9% | -18.8% | -1.6% | -12.8% | -5.65% | -9.9% |
| O=C(Nc1ccc(Cl)c(Cl)c1)C(Cl)Cl | 23.5% | 15.1% | 50.5% | 30.2% | 39.1% | 10.3% |
| Cc1cccc(-n2cccc2)c1 | -1.6% | -13.8% | 4.8% | -10.7% | -16.3% | 4.75% |
| COC(=O)C(=O)C(/C=N/C(=S)Nc1ccc(S(=O)(=O)Nc2nccs2)cc1)=C(\O)c1c(C)[nH]c2ccccc12 | 39.1% | 23.8% | 35% | 5.2% | 35.9% | 29.8% |
| COc1ccc(-c2cc(-c3ccccc3)n(C3OC(COC(C)=O)C(OC(C)=O)C(OC(C)=O)C3OC(C)=O)c(=S)c2C#N)cc1 (stereo not drawn) | 5% | -11.8% | -8.6% | -25.4% | 26.5% | -5.2% |
